Consider 36 compounds from PubChem BioAssay (NCI).

Structures are written as SMILES. Compounds without any hit were thinned out: in the full panel of roughly 83,000, 20% have a hit.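 Cells were grown in 96-well plates and exposed to the test compound at a single concentration for 48 hours; results are reported as percent growth, with values below 10 considered active.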 Activity calls are given as the source filed them.

This assay concerns HL-60(TB) leukemia. Briefly: NCI-60 one-dose screen, 48 h (100 = growth as untreated, 0 = no growth, -100 = all killed). The following applies: 10 µM unless noted.
In the case of `CN(C)C(=O)c1ccc(SC(=S)NCc2ccccc2)cc1`, the growth was -32% [100 µM] (active).
The result for `COC(=O)c1c2c(n3ccccc13)C(=O)c1ccccc1C2=O` reads 58.6% (inactive); that for `COc1ccc2nc(NC(=O)/C(=C/c3cc(OC)c(OC)c(OC)c3)c3ccc(OC)c(OC)c3)sc2c1`, 94.5% (inactive).
The result for `CC(=O)OC[C@]12CC[C@@H]([C@@H](C)c3nnc(-c4ccncc4)o3)[C@@H]1[C@H]1CC[C@@H]3[C@@]4(C)CC[C@H](OC(C)=O)C(C)(C)[C@@H]4CC[C@@]3(C)[C@]1(C)CC2` reads 61.1% (inactive).
As for `c1ccc(-c2nc3ccccc3[nH]2)c(OCCCCCOc2ccccc2-c2nc3ccccc3[nH]2)c1`, the figure is 22% (inactive); as for `CCC1CCCCN1C(=S)N/N=C(\C)c1ccccn1` (stereo unspecified), 8.04% (active).
For the compound `CN(C)c1ccc(/C=N\NC(=O)c2ccc3nc(-c4ccc(Cl)cc4)[nH]c3c2)cc1`, the growth is 37.4% (inactive).
As for `O=S1(=O)N(Cc2ccccc2)[C@@H](Cc2ccccc2)[C@H](O)[C@H](O)[C@H](Cc2ccccc2)N1Cc1ccccc1`, the figure is -4.17% (active).
The result for `N#Cc1c(-c2ccc(F)cc2)nc(N/N=C/c2c[nH]c3ccccc23)nc1N1CCOCC1` reads 2.62% (active); that for `O=C(Nc1ccc(N2CCNCC2)cn1)c1[nH]ncc1Nc1ncnc2sccc12`, 76.7% (inactive); that for `O=C(CN1N=C(c2ccc(F)cc2)CCC1=O)Nc1nc2ccccc2s1`, 8.9% (active).
The result for `O=C(Cc1ccccc1)Nc1nnc(NC2CCN(c3nnc(NC(=O)Cc4ccccc4)s3)CC2)s1` reads 96.7% (inactive); that for `N#Cc1ccc(NC(=O)c2sc3nc4c(cc3c2N)C(=O)CCC4)cc1`, 81% (inactive); that for `COc1ccccc1Cn1cc2c(c1-c1ccccc1)CCc1cnoc1-2`, 19.4% (inactive).
Take `O=C1/C(=C/c2ccc(Br)cc2)C=C(c2ccccc2)N1CCc1ccccc1`: the growth was 83.8% (inactive).
Turning to `CC(=O)OCC(=O)[C@@]1(O)CC[C@H]2[C@@H]3CC(=C(Br)Br)C4=CC(=O)CC[C@]4(C)[C@H]3C(=O)C[C@@]21C`, the growth is 90.1% (inactive).
The result for `c1ccc(-c2nc(N3CCOCC3)c3c4c(sc3n2)CCCCC4)nc1` reads 79.2% (inactive).
For the compound `Cc1cc2nc3c(=O)[nH]c(=O)nc-3n(CC=O)c2cc1C`, the growth is -55.8% (active).
As for `Clc1cccc(CNc2c3ccccc3nc3ccccc23)c1`, the figure is 9.02% (active).
Turning to `CC[n+]1ccc2c(c1)C(=O)c1nccc3c1c-2nc1ccccc13`, the growth was -31.8% (active).
The result for `COc1ccc2[nH]c(O)c(/C=c3/cc4c(c(-c5ccc(F)cc5)n3)=Nc3ccccc3-4)c2c1` reads 92.5% (inactive).
The result for `O=C(COc1ccc(/C=C2\Oc3ccc4ccccc4c3C2=O)cc1)c1ccc(Cl)cc1` reads 86.5% (inactive); that for `O=C(NCCCN1CCCCC1)c1ccc(-c2nc3ccc4[nH]ncc4c3c3c2CCCC3)cc1`, 93.4% (inactive).
On to `Cc1cc(NC(=O)COC(=O)c2sc3cc(F)ccc3c2Cl)no1`, for which the growth was 107% (inactive).
As for `CC(C)(C)CC(C)(C)Cc1ccc(OCCOCC[N+](C)(C)Cc2ccccc2)cc1`, the figure is -52.6% (active); as for `C=C(CNCCc1ccc(O)cc1)[C@@H]1CC[C@]2(CO)CC[C@]3(C)[C@H](CC[C@@H]4[C@@]5(C)CCC(=O)C(C)(C)[C@@H]5CC[C@]43C)[C@@H]12`, -41.5% (active).
With `O=C(Nc1ccc(F)cc1)c1cc([N+](=O)[O-])ccc1O`, the growth was 59.6% (inactive).
Turning to `CC1=CC(C)(C)NC(=S)N1c1ccc(S(=O)(=O)O)c2cccc(S(=O)(=O)O)c12`, the growth is 106% (inactive).
As for `Nc1ccc(N(O)/C=C2\C=CC=CC2=O)cc1N`, the figure is 73.2% (inactive).
The result for `CCCCCc1c(C)[nH]c(/C=C2\N=C(c3ccc[nH]3)C=C2OCc2ccccc2)c1C` reads -47.5% [100 µM] (active).
As for `CS(=O)(=O)c1nccc(-c2c(-c3ccc(OCCc4ccccc4)cc3)nc3sccn23)n1`, the figure is 89.5% (inactive).
With `Cc1ccc([P+](Cc2ccc([N+](=O)[O-])cc2)(c2ccc(C)cc2)c2ccc(C)cc2)cc1`, the growth is -43.8% (active).
As for `Cn1cc(-c2csc(-c3c[nH]c4ccccc34)n2)c2cnccc21`, the figure is -30.2% (active).
With `CCC1=C(c2ccc(OC)cc2)C(C)Oc2cc(OC(C)=O)ccc21` (stereo unspecified), the growth is 56.7% (inactive).
The result for `CN(C)c1ccc(/C=C(\C#N)c2nc3ccccc3s2)cc1` reads 93.3% (inactive); that for `C#C[C@@]1(O)[C@@H](CO)O[C@@H](n2cc(C(F)(F)F)c3c(N)ncnc32)[C@@H]1O`, -37.6% (active).
